Where “and” joins values, the source holds several entries; their conditions need not be identical. Equal entries are not always repeated. Inconclusive results are not listed. Calls of active or inactive are those of the source. Unless noted, how the calls were made is not given here.
How the values were obtained:
[1] = target: ATP-dependent translocase ABCB1 (Homo sapiens) (UniProt P08183); test: MDR1 (ABCB1) efflux transporter inhibition, cell-based (AID 377; in the data active means fluorescence slope change above about 50%); conditions: MDR1-expressing cells, fluorescent substrate accumulation slope; stronger effect = higher value; concentration not given here
Chain of ATP-dependent translocase ABCB1 (Homo sapiens) (P08183 whole entry, looked up): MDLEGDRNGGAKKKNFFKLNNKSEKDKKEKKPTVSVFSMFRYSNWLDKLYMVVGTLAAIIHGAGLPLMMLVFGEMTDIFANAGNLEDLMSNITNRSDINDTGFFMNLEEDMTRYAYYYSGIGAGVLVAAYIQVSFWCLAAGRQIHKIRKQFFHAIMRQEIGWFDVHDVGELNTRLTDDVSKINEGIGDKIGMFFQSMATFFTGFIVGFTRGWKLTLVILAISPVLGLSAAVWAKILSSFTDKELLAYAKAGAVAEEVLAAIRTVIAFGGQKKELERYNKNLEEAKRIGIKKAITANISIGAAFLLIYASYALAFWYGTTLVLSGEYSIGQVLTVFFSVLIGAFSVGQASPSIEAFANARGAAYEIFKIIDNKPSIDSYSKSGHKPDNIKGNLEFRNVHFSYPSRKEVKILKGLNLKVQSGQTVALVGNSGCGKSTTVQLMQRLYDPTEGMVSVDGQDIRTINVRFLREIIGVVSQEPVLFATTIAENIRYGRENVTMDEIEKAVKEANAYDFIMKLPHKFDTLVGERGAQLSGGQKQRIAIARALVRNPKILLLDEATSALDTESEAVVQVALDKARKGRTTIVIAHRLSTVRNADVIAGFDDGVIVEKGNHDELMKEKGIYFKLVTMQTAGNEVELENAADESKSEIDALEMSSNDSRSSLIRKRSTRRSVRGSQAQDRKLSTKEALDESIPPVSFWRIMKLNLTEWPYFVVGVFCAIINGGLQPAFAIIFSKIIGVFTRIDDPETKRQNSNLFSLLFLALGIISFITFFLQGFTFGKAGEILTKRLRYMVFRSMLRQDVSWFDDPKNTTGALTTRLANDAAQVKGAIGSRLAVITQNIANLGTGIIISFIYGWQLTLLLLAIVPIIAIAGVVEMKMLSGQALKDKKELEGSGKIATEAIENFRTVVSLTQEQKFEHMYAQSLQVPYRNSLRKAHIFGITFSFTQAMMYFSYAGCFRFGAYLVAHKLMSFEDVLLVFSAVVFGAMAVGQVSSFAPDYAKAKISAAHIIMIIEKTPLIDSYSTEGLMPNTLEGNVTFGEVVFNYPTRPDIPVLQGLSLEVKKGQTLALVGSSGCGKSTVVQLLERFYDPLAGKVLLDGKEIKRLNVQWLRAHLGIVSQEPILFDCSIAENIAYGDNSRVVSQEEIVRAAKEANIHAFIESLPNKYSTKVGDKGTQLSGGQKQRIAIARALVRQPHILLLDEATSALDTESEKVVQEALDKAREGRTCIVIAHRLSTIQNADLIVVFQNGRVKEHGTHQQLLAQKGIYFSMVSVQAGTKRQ

[2] = circadian clock period modulators, cell-based, LOPAC library, luminescence reporter (AID 2774); conditions: circadian reporter cells, at 7 µM, actives lie on both sides;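 further: values are relative to mean of DMSO wells on each plate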
[3] = hESC survival regulators, cell-based (AID 493140); conditions: human embryonic stem cell survival screen; stronger effect = higher value;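 further: cells exposed to compounds for four days before counting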
[4] = system: Hepatitis C virus NS3 helicase; test: HCV NS3 helicase inhibitors, primary screen, biochemical, fluorescence polarization, LOPAC1280 library (AID 687035; in the data active means inhibition above about 37%); conditions: Purified HCV NS3 helicase, Cy5-dT15 ssDNA binding fluorescence polarization; stronger effect = higher value; concentration not given here
[5] = Cy5 fluorescence quenching or enhancement artefacts, artefact control for HCV NS3 helicase inhibitor project, biochemical, LOPAC1280 (AID 687037); conditions: Cy5-DNA-NS3h complex fluorescence interference counterscreen
[6] = Cy5 fluorescence interference with SSB-bound oligo, artefact control for HCV NS3 helicase inhibitor project, biochemical, NIH Clinical Collection, E. coli SSB (AID 743268)
[7] = system: Hepatitis C virus NS3 helicase; test: HCV NS3 helicase inhibitors, primary screen, biochemical, fluorescence polarization, NIH Clinical Collection (AID 743270); conditions: NS3 helicase binding to Cy5-dT15 DNA, stronger effect = higher value, concentration not given here
[8] = target: Single-stranded DNA-binding protein (Escherichia coli (strain K12)) (UniProt P0AGE0); test: E. coli SSB displacement from DNA, counter-screen for HCV NS3 helicase inhibitor project, biochemical, fluorescence polarization, NIH Clinical Collection (AID 743271; in the data active means inhibition above about 28%); conditions: stronger effect = higher value, concentration not given here
[9] = fluorescence interference in NS3h assay format, artefact control for HCV NS3 helicase inhibitor project, biochemical, NIH Clinical Collection (AID 743272); conditions: fluorescence interference counterscreen, stronger effect = lower value;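 further: HCV NS3 helicase with a Cy5 labelled single stranded DNA probe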
[10] = system: Neuropilin-2 / VEGF-C interaction (human); test: inhibitors of NRP2–VEGF-C binding, biochemical, microplate binding format, z-score (AID 743281); conditions: microplate NRP2/VEGF-C binding assay; stronger effect = lower value
[11] = stimulators of nuclear beta-catenin in C2C12, primary screen, imaging, WNT3A-conditioned medium, mouse C2C12, NPC library (AID 1117326; in the data active means nuclear beta-catenin stimulation mostly above about 4.2%, no sharp cut-off; inactive means mostly below about 10%); conditions: stronger effect = higher value
[12] = stimulators of insulin release from INS-1E, primary screen, cell-based, 5 mM glucose, NPC library (AID 1117329;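 active means compound raises insulin release from rat beta cells at 5 mM glucose, no numeric limit stated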); conditions: rat INS-1E insulin secretion, at 10 µM, stronger effect = higher value
[13] = growth inhibition of GSK3B-pretreated HCT116 cells – cell-based, CellTiter-Glo, 0.2 to 20 µM (AID 1117336;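 active means compounds lowering colon cancer cell viability after pretreatment blocking the GSK3B kinase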); conditions: HCT116 viability after GSK3B inhibitor, at 20 µM, stronger effect = higher value
[14] = inhibition of endothelial tube formation, primary screen, imaging, VEGF stimulated, CD31 staining, tube area, NPC library (AID 1117340;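 active means compound that reduces growth-factor-driven endothelial tube area in a mixed cell culture, no cutoff stated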); conditions: VEGF-stimulated ADSC/ECFC co-culture, at 10 µM, stronger effect = higher value
[15] = glucagon-like peptide 1 release enhancers, primary assay, NCI-H716 cell line, NPC library (AID 1117341;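 active means compound raises GLP1 secretion from the human gut endocrine cells, with no numeric limit stated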); conditions: NCI-H716 cells, at 10 µM, stronger effect = higher value
[16] = HCT116 colon cancer cell growth inhibition, primary screen, CellTiter-Glo luminescence, NPC library (AID 1117342;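 active means compounds that lower survival of HCT116 colon cancer cells in the luminescence readout, no numeric limit stated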); conditions: at 20 µM (top of the series)
[17] = CellTiter-Glo luminescent readout of SW480 viability loss, NPC library primary (AID 1117343;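 active means compounds that lower viability of the colon cancer cells in the luminescence readout, with no numeric limit stated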); conditions: CellTiter-Glo luminescence; at 20 µM (top of the series)
[18] = decreased DLD-1 cellular survival, CellTiter-Glo luminescent readout, NPC compound collection, primary HTS (AID 1117346;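 active means compounds that lower survival of DLD-1 colon cancer cells in the luminescence readout, no cutoff given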); conditions: DLD-1 viability, CellTiter-Glo luminescence; at 20 µM (top of the series)
[19] = target: 6-phosphogluconate dehydrogenase, decarboxylating (Homo sapiens) (UniProt P52209); test: 6PGD enzyme inhibitors, primary screen, biochemical, human, recombinant enzyme, NADPH absorbance (AID 1159550;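 active means at least 20% inhibition of 6-phosphogluconate dehydrogenase activity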); conditions: recombinant 6PGD, NADPH absorbance 341 nm; at 10 µM; stronger effect = higher value
Chain of 6-phosphogluconate dehydrogenase, decarboxylating (Homo sapiens) (P52209 whole entry, looked up): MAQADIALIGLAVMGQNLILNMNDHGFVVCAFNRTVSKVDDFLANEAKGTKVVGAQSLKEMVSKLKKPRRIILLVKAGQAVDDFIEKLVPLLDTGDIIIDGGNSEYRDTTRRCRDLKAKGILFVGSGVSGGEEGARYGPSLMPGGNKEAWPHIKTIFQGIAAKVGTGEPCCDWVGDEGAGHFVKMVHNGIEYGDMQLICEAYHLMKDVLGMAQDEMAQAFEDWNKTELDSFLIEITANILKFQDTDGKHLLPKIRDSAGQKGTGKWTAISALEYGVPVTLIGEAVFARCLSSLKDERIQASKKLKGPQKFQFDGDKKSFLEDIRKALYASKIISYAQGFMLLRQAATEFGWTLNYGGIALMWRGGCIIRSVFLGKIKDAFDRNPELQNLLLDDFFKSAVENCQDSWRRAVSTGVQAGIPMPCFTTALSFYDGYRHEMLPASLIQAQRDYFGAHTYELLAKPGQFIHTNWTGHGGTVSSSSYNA

[20] = modulation of C. elegans fzo-1 (AID 1259413);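 further: fzo-1 mutant C. elegans worms in liquid wells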; conditions: C. elegans fzo-1 modulator screen, mean read-out; stronger effect = higher value
[21] = differential killing of epithelial or mesenchymal cells, primary screen, imaging, PC-3E GFP, TEM4-18 mCherry, co-culture (AID 1345086;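 active means compounds killing one labelled cell type while sparing the other, by normalised counts and ratio limits, not self-fluorescent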;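 further: cells exposed to compound for 72 h before imaging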;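 on red/green cell ratio (normalised): normalised mesenchymal count divided by normalised epithelial count so high means epithelial killing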); conditions: imaging cell counts, at 1 µM
[22] = growth inhibition of DIPG glioma cells, dose response, cell-based, SU-DIPG-XVII, MIPE5.0, CellTiter-Glo, qHTS (AID 1347060; cut-off not given, nearly all actives have AC50 up to about 26 µM;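 further: cells exposed to compound for 48 hours before viability readout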); conditions: SU-DIPG-XVII viability, CellTiter-Glo ATP luminescence
[23] = growth inhibition of DIPG glioma cells, dose response, cell-based, SU-DIPG-XIII, MIPE4.0, CellTiter-Glo, qHTS (AID 1347061; cut-off not given, nearly all actives have AC50 up to about 37 µM;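 further: cells exposed to compound for 48 hours before readout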); conditions: SU-DIPG-XIII viability, CellTiter-Glo ATP luminescence
[24] = growth inhibition of DIPG glioma cells, dose response, cell-based, JHH-DIPG-1, MIPE4.0, CellTiter-Glo, qHTS (AID 1347062; cut-off not given, nearly all actives have AC50 up to about 27 µM;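 further: cells exposed to compound for two days before readout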); conditions: JHH-DIPG-1 viability, CellTiter-Glo ATP luminescence
[25] = growth inhibition of DIPG glioma cells, dose response, cell-based, SU-DIPG-IV, MIPE4.0, CellTiter-Glo, qHTS (AID 1347063; cut-off not given, nearly all actives have AC50 up to about 30 µM;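 further: compound exposure lasted 48 hours before the viability readout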); conditions: SU-DIPG-IV viability, CellTiter-Glo ATP luminescence
[26] = growth inhibition of DIPG glioma cells, dose response, cell-based, SU-DIPG-XIII, MIPE5.0, CellTiter-Glo, qHTS (AID 1347064; cut-off not given, nearly all actives have AC50 up to about 23 µM;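 further: cells exposed to compound for 48 hours before the viability read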); conditions: SU-DIPG-XIII viability, CellTiter-Glo ATP luminescence
[27] = viability loss in pontine glioma line – cell-based, SU-DIPG-XXV, MIPE5.0, CellTiter-Glo, qHTS, dose response (AID 1347065; cut-off not given, nearly all actives have AC50 up to about 26 µM;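 further: cells exposed to compound for 48 hours before ATP readout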); conditions: CellTiter-Glo ATP luminescence
[28] = SU-DIPG-VI glioma cell viability, MIPE4.0 library, CellTiter-Glo luminescence, qHTS (AID 1347066; cut-off not given, nearly all actives have AC50 up to about 30 µM;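 further: cells exposed to compound for 48 hours before readout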); conditions: CellTiter-Glo ATP luminescence
[29] = JHH-DIPG-1 glioma cell viability, MIPE5.0 library, CellTiter-Glo luminescence, qHTS (AID 1347067; cut-off not given, nearly all actives have AC50 up to about 26 µM;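 further: cells exposed to compound for 48 hours before readout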); conditions: JHH-DIPG-1 glioma viability, CellTiter-Glo ATP luminescence
[30] = SU-DIPG-XXV glioma cell viability, MIPE5.0 library, qHTS (AID 1347068; cut-off not given, nearly all actives have IC50 up to about 30 µM)
[31] = phospholipid biosynthesis inhibitors in animal cells, primary screen, cell-based, LOPAC library, screen 4 (AID 1347384); conditions: phospholipid biosynthesis inhibition screen, at 10 µM
[32] = survival rescue of mitochondrial mutant cells in low glucose, primary screen, MELAS cybrids, Rieske KO mouse fibroblasts, CellTiter-Glo (AID 1508586;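 active means mean z-score across replicates of 1.96 or higher in either the MELAS or the Rieske mutant cell line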;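 further: z relative to plate mean and SD of compound and empty wells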)
[33] = ovarian cancer cell viability with rucaparib, profiling panel, oncology-focused library, rucaparib conditional (AID 1508598;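 active means normalized viability below 100% at a tested concentration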); conditions: patient-derived ovarian cancer cells, CellTiter-Glo viability, 144 h, at 0.000305 µM, OCI-C5x cells, stronger effect = lower value

CCN(CC)C(=S)SSC(=S)N(CC)CC
active: fluorescence slope change [1] 81.8% | AC50 [22] 934 nM | AC50 [23] 10.5 nM | AC50 [24] 9.35 nM | AC50 [25] 20.9 nM | AC50 [26] 934 nM | AC50 [27] 833 nM | AC50 [28] 3.72 nM | AC50 [29] 934 nM
0.27: normalised cell number ([21]; measured here: epithelial PC-3E GFP cell survival)
inactive: period change [2] -0.07 h | survival [3] 16.9 | inhibition [4] -3% | fluorescence ratio (interference) [5] 1 | fluorescence ratio [6] 0.98 | inhibition [7] -1.19% | inhibition [8] -1.64% | fluorescence ratio [9] 0.99 | z-score [10] -0.138 | nuclear beta-catenin stimulation ([11]; at 10 µM) 5.4% | insulin secretion stimulation [12] 4.8% | viability decrease [13] 9.9% | tube area decrease [14] 35.6% | GLP1 secretion stimulation [15] 6.3% | inhibition of viability [16] 18.6% | viability decrease (inhibition) [17] 39.4% | viability decrease (inhibition) [18] 30.8% | inhibition [19] 1.47% | mean signal [20] 249 | red/green cell ratio (normalised) ([21]; actives lie on both sides, counts scaled to control wells, 1 = unselective) 0.63 | outcome [30] | outcome [31] | viability ([33]; with rucaparib 10 µM, 100% = cells with rucaparib alone) 117% | viability ([33]; without rucaparib) 126%
0.17: normalised cell number ([21]; measured here: mesenchymal TEM4-18 mCherry cell survival)
2.3%: nuclear beta-catenin stimulation ([11]; stimulation, at 2 µM)
-4.19 and 10.8 and 3.81: z-score ([32]; Rieske KO mouse fibroblast survival, CellTiter-Glo 72 h)
-0.351 (inactive) and 0.325 and -1.17: z-score ([32]; MELAS cybrid survival, CellTiter-Glo 48 h, stronger effect = higher value)
